# Data published in PubChem BioAssay.
# Active and inactive are the calls of the source. Unless noted, how the calls were made is not given here.
# Experiments:
# [1] = compound effects on lung adenocarcinoma cell viability – A549, calcein-AM fluorescence, 48 h, basal, profiling panel (AID 1162); conditions: higher = more signal; further: test concentration not given here
# [2] = compound effects on differentiated 3T3-L1 adipocyte viability – cell-based, 3T3-L1 adipocytes, calcein-AM fluorescence, 48 h, basal, profiling panel (AID 1163); conditions: 3T3-L1 adipocytes viability, higher = more signal; further: test concentration not given here
# [3] = compound effects on hepatocellular carcinoma cell viability – HepG2, calcein-AM fluorescence, 48 h, basal, profiling panel (AID 1164); conditions: higher = more signal; further: test concentration not given here
# [4] = compound effects on multiple myeloma cell viability – MM1S, calcein-AM fluorescence, 48 h, basal, profiling panel (AID 1165); conditions: higher = more signal; further: test concentration not given here
# [5] = calcein-AM signal in unstimulated myeloma cells – cell-based, calcein-AM fluorescence, 48 h, PK04 Diversity Set, profiling panel (AID 1166); conditions: RPMI8226 myeloma viability, higher = more signal;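 further: cells grown under basal conditions without added stimulus; test concentration not given here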
# [6] = JC-1 mitochondrial signal, unstimulated HepG2 cells – cell-based, JC-1 fluorescence, 24 h, 100 nL compound, profiling panel (AID 1167); conditions: HepG2 mitochondrial potential, higher = more signal; further: test concentration not given here
# [7] = JC-1 mitochondrial signal, unstimulated adipocytes – cell-based, JC-1 fluorescence, 3T3-L1 adipocytes, 24 h, 100 nL compound, profiling panel (AID 1168); conditions: JC-1 mitochondrial fluorescence, higher = more signal, called active from +8 up or from −8 down; further: test concentration not given here
# [8] = JC-1 mitochondrial signal, unstimulated myeloma cells – cell-based, JC-1 fluorescence, RPMI8226, 24 h, 100 nL compound, profiling panel (AID 1169); conditions: JC-1 mitochondrial potential fluorescence, higher = more signal; further: test concentration not given here
# [9] = JC-1 mitochondrial signal, unstimulated MM1S myeloma – cell-based, JC-1 fluorescence, 24 h, 100 nL compound, profiling panel (AID 1170); conditions: MM1S mitochondrial potential, higher = more signal; further: test concentration not given here
# [10] = resazurin metabolic signal in A549 cells – cell-based, resazurin fluorescence, 24 h, PK04 Diversity Set, profiling panel (AID 1171); conditions: A549 viability, higher = more signal, called active from +8 up or from −8 down; further: test concentration not given here
# [11] = resazurin metabolic signal in HepG2 cells – cell-based, resazurin fluorescence, 24 h, PK04 Diversity Set, profiling panel (AID 1172); conditions: HepG2 viability, higher = more signal; further: test concentration not given here
# [12] = budding yeast growth changes without added modifier – OD600, strain BY4716, 24 h, basal condition, primary screen (AID 1173); conditions: S. cerevisiae BY4716 growth, OD600, 24 h; higher = more signal, called active from +8 up or from −8 down
# [13] = viability profiling in MM1S myeloma cells – cell-based, resazurin fluorescence, basal, 24 h, PK04 Diversity Set, profiling panel (AID 1174); conditions: higher = more signal, called active from +8 up or from −8 down; further: test concentration not given here
# [14] = biological target: Dihydroorotate dehydrogenase (quinone), mitochondrial (Plasmodium falciparum (isolate 3D7)) (UniProt Q08210); experiment: inhibition of P. falciparum DHODH – biochemical, C-terminal His tag, absorbance 600 nm, primary screen (AID 1175); conditions: PfDHODH enzyme, DCIP absorbance 600 nm; higher = more signal, called active from +8 up or from −8 down;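 further: recombinant parasite enzyme with a five histidine tag at its C terminus; test concentration not given here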
# [15] = inhibition of PAO1 biofilm formation – strain PAO1, LB-PBS medium, absorbance 600 nm, primary screen (AID 1176); further: test concentration not given here; conditions: P. aeruginosa PAO1 growth/biofilm, A600, 12 h; higher = more signal
# [16] = growth modulation of vineyard yeast isolate – strain RM11-1a, OD600, basal, 24 h, primary screen (AID 1177);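 further: cultures grown under basal conditions with no added stressor; test concentration not given here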; conditions: S. cerevisiae RM11-1a growth, OD600, 24 h; higher = more signal, called active from +8 up or from −8 down
# [17] = growth of efflux-deficient E. coli DRC39 – strain DRC39, OD650, 24 h, E. coli filamentation inducers, primary screen (AID 1178);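 further: growth measured as culture turbidity by optical density at 650 nm; test concentration not given here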; conditions: E. coli DRC39 acrAB, higher = more signal, called active from +8 up or from −8 down
# [18] = growth of efflux-deficient E. coli DRC39 – strain DRC39, OD650, 48 h, E. coli filamentation inducers, primary screen (AID 1179);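 further: screen aims at cell division blockers that make cells filament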; conditions: E. coli DRC39 delta-acrAB growth, higher = more signal, called active from +8 up or from −8 down
# [19] = viability profiling in RPMI8226 myeloma cells – cell-based, resazurin fluorescence, basal, 24 h, PK04 Diversity Set, profiling panel (AID 1180); conditions: higher = more signal;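 further: RPMI8826 multiple myeloma cell line at 5000 cells per well; test concentration not given here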
# [20] = biological target: E3 ubiquitin-protein ligase XIAP (Homo sapiens) (UniProt P98170); experiment: small molecules binding XIAP protein – biophysical, small-molecule microarray, fluorescence 635 nm, primary screen (AID 1181); conditions: higher = more signal;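 further: score merges 667 nm emission and signal to noise over triplicate slides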
# E3 ubiquitin-protein ligase XIAP (Homo sapiens), sequence (P98170 whole entry, looked up): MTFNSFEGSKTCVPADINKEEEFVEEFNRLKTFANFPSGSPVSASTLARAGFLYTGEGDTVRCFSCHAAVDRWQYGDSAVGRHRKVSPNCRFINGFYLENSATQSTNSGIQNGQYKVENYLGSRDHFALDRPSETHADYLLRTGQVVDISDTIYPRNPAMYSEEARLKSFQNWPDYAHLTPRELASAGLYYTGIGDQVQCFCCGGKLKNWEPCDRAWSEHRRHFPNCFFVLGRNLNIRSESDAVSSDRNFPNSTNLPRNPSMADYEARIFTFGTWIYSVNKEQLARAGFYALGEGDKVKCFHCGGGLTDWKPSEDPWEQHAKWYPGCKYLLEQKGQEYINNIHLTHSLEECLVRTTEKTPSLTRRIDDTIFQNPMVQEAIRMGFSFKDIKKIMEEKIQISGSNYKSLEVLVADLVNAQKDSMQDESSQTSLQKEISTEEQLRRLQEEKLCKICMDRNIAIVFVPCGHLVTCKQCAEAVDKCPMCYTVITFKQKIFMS
# Dihydroorotate dehydrogenase (quinone), mitochondrial (Plasmodium falciparum (isolate 3D7)), sequence (Q08210 whole entry, looked up): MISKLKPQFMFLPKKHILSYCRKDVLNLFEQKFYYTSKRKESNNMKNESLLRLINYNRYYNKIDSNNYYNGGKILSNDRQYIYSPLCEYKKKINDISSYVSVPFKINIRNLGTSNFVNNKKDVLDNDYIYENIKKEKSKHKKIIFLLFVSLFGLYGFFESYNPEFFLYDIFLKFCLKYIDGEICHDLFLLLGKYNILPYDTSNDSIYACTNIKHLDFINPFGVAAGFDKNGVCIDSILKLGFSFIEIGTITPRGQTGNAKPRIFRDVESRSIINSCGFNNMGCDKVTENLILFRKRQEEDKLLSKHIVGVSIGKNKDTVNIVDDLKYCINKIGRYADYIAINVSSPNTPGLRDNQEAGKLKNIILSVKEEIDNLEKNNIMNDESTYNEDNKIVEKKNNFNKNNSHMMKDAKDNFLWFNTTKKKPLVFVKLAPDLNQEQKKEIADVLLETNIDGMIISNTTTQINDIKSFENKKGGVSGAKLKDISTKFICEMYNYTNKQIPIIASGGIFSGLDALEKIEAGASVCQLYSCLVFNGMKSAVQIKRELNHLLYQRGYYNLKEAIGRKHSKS
Structure (SMILES),z-score [1],z-score [2],z-score [3],z-score [4],z-score [5],z-score [6],z-score [7],z-score [8],z-score [9],z-score [10],z-score [11],z-score [12],z-score [13],composite z-score [14],z-score [15],z-score [16],z-score [17],z-score [18],z-score [19],composite z-score [20]
CO[C@H]1O[C@H](CO)[C@@H](OC(=O)Nc2ccccc2)[C@H](OC(=O)Nc2ccccc2)[C@H]1OC(=O)Nc1ccccc1,-1.27,0.416,-1.92,-0.77,-3.14,0.292,0.0293 (inactive),-0.77,-1.06,-3.04 (inactive),-1.08,0.0367 (inactive),-2.78 (inactive),1.02 (inactive),-0.317 (inactive),1.84 (inactive),1.48 (inactive),0.536 (inactive),-1.95,-0.0125
COC(=O)C(CC#Cc1ccc2c(c1)[C@]1(C(=O)N2)[C@H](c2ccccc2OCCO)N2[C@H](c3ccccc3)[C@H](c3ccccc3)OC(=O)[C@H]2[C@@H]1C(=O)N1CCc2cc(OC)c(OC)cc2C1)C(=O)OC,0.734,-0.19,2.08,0.857,-0.0217,-0.112,2.3 (inactive),-0.941,-1.47,-0.63 (inactive),0.0231,1.07 (inactive),-1.07 (inactive),-0.653 (inactive),2.83 (inactive),1.79 (inactive),0.021 (inactive),0.761 (inactive),-0.918,0.132
CC(=O)c1ccc(C(O)C2C=CC3C(=O)N(c4ccccc4)C(=O)C3N2Nc2ccc(C(C)C)cc2)cc1 (stereo not given),-0.301,-1.69,0.123,-1.1,-0.994,-2.03,-1.56 (inactive),-0.293,-1.29,-0.532 (inactive),-0.866,-0.829 (inactive),-1.44 (inactive),0.774 (inactive),0.503 (inactive),0.677 (inactive),0.481 (inactive),0.463 (inactive),-0.721,0.102
C=C(COC)/C(=C/C[C@@H](OC(C)=O)c1ccccc1OCCO)c1cnc2ccccc2c1,0.106,1.5,-0.268,-2.48,-1.14,0.23,-0.433 (inactive),0.328,1.4,-1.69 (inactive),-1.15,-2.19 (inactive),-0.975 (inactive),-7.89 (inactive),-0.104 (inactive),0.315 (inactive),-1.17 (inactive),-0.828 (inactive),-0.3,0.0739
COc1ccc(C(O)C2C=CC3C(=O)N(c4ccccc4)C(=O)C3N2Nc2ccc(C#N)cc2)cc1OCc1ccccc1 (stereo not given),0.233,-0.735,0.753,0.333,-0.692,-0.974,-1.14 (inactive),-0.137,-0.222,0.141 (inactive),-1.74,0.0151 (inactive),-0.829 (inactive),0.94 (inactive),1.45 (inactive),-0.396 (inactive),-0.933 (inactive),-0.0725 (inactive),-0.756,0.44
O=C(NC1CC1)[C@@H]1c2ccccc2C(=O)N(Cc2cc(C(F)(F)F)cc(C(F)(F)F)c2)[C@H]1c1ccc(CO)cc1,1.68,1.61,0.289,0.538,-1.32,0.693,-0.439 (inactive),0.801,-0.687,0.307 (inactive),-0.0465,-0.313 (inactive),-0.498 (inactive),-0.331 (inactive),1.12 (inactive),-0.44 (inactive),0.655 (inactive),-0.261 (inactive),0.51,-0.0448
O=C1C2C=CC(C(O)c3c(F)cccc3Cl)N(Nc3ccc([N+](=O)[O-])cc3)C2C(=O)N1c1ccccc1 (stereo not given),-1,-0.0012,-0.645,0.19,-1.09,-1.14,-1.26 (inactive),-0.209,-0.542,0.372 (inactive),-0.0492,0.615 (inactive),-0.396 (inactive),0.406 (inactive),0.685 (inactive),0.378 (inactive),-0.333 (inactive),-0.194 (inactive),0.278,-0.357
COC(=O)[C@@]1(Cc2ccccc2)[C@H]2c3cc(C(=O)N(C)C)n(Cc4ccc(S(C)(=O)=O)cc4)c3C[C@H]2CN1C(=O)c1ccccc1,-1.12,1.09,-0.827,0.0168,-1.39,2.64,-1.06 (inactive),-0.656,0.485,-1.59 (inactive),-1.17,1.33 (inactive),-2.74 (inactive),-0.316 (inactive),1.47 (inactive),0.879 (inactive),-1.1 (inactive),-1.28 (inactive),-0.668,0.291
C=C1C(=O)C=C2CN(C(=O)c3ccccc3)[C@@](Cc3ccc(OC)cc3)(C(=O)OC)[C@@H]12,-1.92,-0.033,-1.62,-1.73,-4.68,0.971,-1.02 (inactive),-0.908,-1.74,-0.701 (inactive),-0.187,1.33 (inactive),-1.82 (inactive),0.046 (inactive),0.964 (inactive),0.468 (inactive),-0.624 (inactive),-0.841 (inactive),-4.1,0.107
